# The sample as a whole holds a higher share of hits than the screen did.
# BL2 CD40 inh: inhibitors of CD40-induced NF-kB signaling, primary screen, BL2 cells, luciferase reporter, single point | CD40L-induced, 4 h | inhibition, % at 10 µM | 83,000 tested, 0.94% active;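 active = mean inhibition of at least 50% with a set share of replicates also reaching that level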;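 note: 0% = neutral control wells and 100% = IKK inhibitor VII at 50 µM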
# Active calls of the source: *; [ ] = another dose, or the depositor's remark.
SMILES,BL2 CD40 inh
Cc1occc1-c1nc(-c2ccccn2)no1,-47.7
O=C(CN1c2ccccc2Sc2ccccc21)N/N=C/c1ccc(Cl)cc1,15.6
CC(C)NC(=O)N(C)C[C@H]1Oc2ccc(N(C)C)cc2C(=O)N(C)C[C@H]1C,13.3
COc1ccc(S(=O)(=O)Nc2ccc3c(c2)C(=O)N([C@@H](C)CO)C[C@H](C)[C@H](CN(C)Cc2ccc(C(F)(F)F)cc2)OCCCC[C@H](C)O3)cc1,58.7*[25 µM]
C[C@H]1CN([C@@H](C)CO)C(=O)c2c(c3ccccc3n2C)-c2ccccc2CO[C@H]1CN(C)Cc1cccc(F)c1,12.3
O=C1C[C@@H](c2ccccc2)C(=O)N[C@@H](c2ccccc2)C/C=C\C[C@H](c2ccccc2)N1,-9.8[25 µM]
N#CCC(=O)Nc1ccc(C(=O)OCC(=O)c2ccc3c(c2)OCO3)cc1,-63.4
COc1ccc2[nH]c(=O)c(CN(C(=O)c3cccnc3)c3ccccc3)cc2c1,-6.6
COc1cccc(NC(=O)N2CC(=O)N3[C@@H](CO)[C@H](c4ccc(C#CC5CCCC5)cc4)[C@@H]3C2)c1,1.6
C[C@H](CO)N1C[C@H](C)[C@@H](CN(C)S(=O)(=O)c2ccc(C#N)cc2)OCc2ccccc2-c2ccccc2C1=O,-12.9
COc1cccc(NC(=O)N2CC(=O)N3[C@H](CO)[C@@H](c4ccc(C#CCC5CCCC5)cc4)[C@@H]3C2)c1,22.8[25 µM]
O=C(c1ccccn1)N1CC2(C1)[C@H](c1ccccc1)[C@@H](CO)N2Cc1ccc(F)cc1,-1.2[25 µM]
COc1ccc2c(c1)CCc1c(C(=O)NCc3ccc(F)cc3)noc1-2,2.7
COc1cc2cc(C(=O)Nc3ccc4c(c3)OCCO4)[nH]c2cc1OC,60.2*
COc1ccc(S(=O)(=O)N2C[C@@H](O)COC[C@@H]3O[C@@H](CC(=O)N[C@H]4CCN(Cc5ccccc5)C4)CC[C@H]32)cc1,9.4[25 µM]
Cc1sc2nc(-c3ccco3)oc(=O)c2c1C,-30.7
CCCNC(=O)C[C@@H]1C[C@H]2c3cc(NC(=O)NC4CCCC4)ccc3O[C@H]2[C@H](CO)O1,-2.3
C[C@H](CO)N1C[C@H](C)[C@H](CN(C)Cc2ccc(Cl)c(Cl)c2)Oc2ccc(N(C)C)cc2C1=O,9.7
COc1cccc(CN2C[C@@H]3N[C@H](C2)C3c2ccc(-c3ccncc3)cc2)c1 (some centres undefined),1.5[25 µM]
Cc1nc(NCc2ccco2)c2c(C)c(C)sc2n1,49.5*
C/C=C/c1ccc([C@H]2[C@@H](CO)N(C(=O)CC)[C@H]2CN(C)S(C)(=O)=O)cc1,9.4[25 µM]
C[C@@H]1CN(C)C(=O)Cc2ccccc2O[C@@H]1CN(C)C(=O)OC(C)(C)C,14.8
CCCNC(=O)N1C[C@@H]2[C@H](c3ccccc31)[C@H](CO)N2C(=O)CN1CCOCC1,-4.4[25 µM]
O=C(COC(=O)c1ccco1)Nc1ccc2c(c1)OCCO2,-64.9
CC1(C)C(=O)N=C2c3ccccc3C(=O)C(=O)C21 (centres undefined),90.8*[25 µM]
SMILES,BL2 CD40 inh
CCCC#Cc1ccc([C@H]2[C@H](CO)N3C(=O)CN(C(=O)c4cccnc4)C[C@@H]23)cc1,0.3[25 µM]
N#C[C@H]1[C@@H](c2ccc(C#Cc3ccc(F)cc3)cc2)[C@H](CO)N1C(=O)C1CCCC1,14.6
O=C(C(=Cc1ccccc1)CN1CCCCC1)c1ccccc1,73.5*
CC(C)NC(=O)Nc1ccc2c(c1)CC(=O)N(C)C[C@H](C)[C@H](CN(C)C(=O)NC(C)C)O2,4.3
COc1ccc2cc3c(N)nn(C(=O)Cc4c[nH]c5ccccc45)c3nc2c1,76.7*
c1ccc(-c2ccccc2OCCOCCN2CCCCC2)cc1,7.0
Cn1cnc([N+](=O)[O-])c1Oc1ccccc1,12.4
CCC1(c2ncc[nH]2)Cc2ccccc2O1 (centres undefined),-4.0[25 µM]
Cc1ccc(-c2ccc([C@H]3[C@H](CO)N4C(=O)CN(C(=O)NC(C)C)C[C@@H]34)cc2)cc1,-13.9[25 µM]
CN(CC(=O)Nc1ccccc1Br)C(=O)CNC(=O)c1ccc2c(c1)OCO2,-3.7
C[C@@H]1CN([C@@H](C)CO)C(=O)c2c(c3ccccc3n2C)-c2ccccc2CO[C@H]1CN(C)Cc1ccc(C(F)(F)F)cc1,11.3
CS(=O)(=O)N1C[C@@H]2C(c3ccc(Br)cc3)[C@H](C1)N2Cc1ccc(F)cc1 (some centres undefined),11.5
O=C(C[C@@H]1CC[C@@H]2[C@H](COC[C@H](O)CN2S(=O)(=O)c2cccc(F)c2)O1)NCc1ccncn1,5.5[25 µM]
COc1ccc(OCC(=O)c2c(O)c3ccccc3oc2=O)cc1,-1.1
CCCNC(=O)N1[C@H](CO)[C@H](c2ccccc2C2=CCCC2)[C@@H]1C#N,42.2[25 µM]
COCCN(C[C@H]1N[C@H](CO)[C@@H]1c1ccccc1)C(=O)NC1CCCC1,1.5[25 µM]
COc1ccc(-c2cc(-c3ccccc3)c(C#N)c(S(C)=O)n2)cc1 (centres undefined),75.9*
CCS(=O)(=O)c1c([N+](=O)[O-])ncn1C,95.3*
C[C@H]1CN([C@@H](C)CO)C(=O)c2cccc(NS(=O)(=O)c3cn(C)cn3)c2O[C@H]1CN(C)C(=O)Nc1ccc(F)cc1,-0.7[25 µM]
c1ccc(Cn2nnc3c(N4CCCC4)ncnc32)cc1,-6.3
Cc1nc(-c2ccc3c(c2)OCCO3)cs1,-72.7

# Screening data as filed in PubChem.
